Experimental data as given in PubChem BioAssay (NCI).
The panel holds about 79,000 compounds, 15% with a hit somewhere; the sample as a whole holds those more often. Activity calls are given as the source filed them. No stated cut-off is given here; in the data, active means growth inhibition above about 70%; inactive means the rest.

Tests used:
[1] = NCI Yeast Anticancer Drug Screen. Data for the rad52 strain (AID 147);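 further: 0% = growth of vehicle-treated control cultures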; details: S. cerevisiae rad52 mutant growth inhibition, hits give high values
Procedure, shortened: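 Genetically altered yeast (DNA damage repair defect) treated with compound; inhibition calculated relative to vehicle.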

[2] = NCI Yeast Anticancer Drug Screen. Data for the wt1 strain (AID 149);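 further: 0% = growth of vehicle-treated wt1 cultures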; details: S. cerevisiae wt1 strain (SPY 50644) growth inhibition, hits give high values
Procedure, shortened: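 Each compound is tested on wt1 yeast and the loss of growth versus vehicle gives the inhibition value.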

[3] = NCI Yeast Anticancer Drug Screen. Data for the rad50EPP+ strain (AID 151);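 further: 0% = growth of vehicle-treated control cultures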; details: S. cerevisiae rad50 mutant strain, hits give high values
Procedure, shortened: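 Strain rad50EPP+; compound exposure; % growth inhibition vs vehicle.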

[4] = NCI Yeast Anticancer Drug Screen. Data for the rad50 strain (AID 155);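 further: 0% = growth of vehicle-only cultures of the same strain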; details: S. cerevisiae rad50 strain growth inhibition, hits give high values
Procedure, shortened: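 Vehicle-treated cultures provide the reference for the growth inhibition reported for compound-exposed, repair-deficient yeast.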

[5] = NCI Yeast Anticancer Drug Screen. Data for the mec2-1 strain (AID 157); details: S. cerevisiae mec2-1 strain, hits give high values
Procedure, shortened: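 Cells of the genetically defined mec2-1 yeast strain are incubated with test compound. Inhibition of growth is calculated against vehicle-treated controls.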

[6] = NCI Yeast Anticancer Drug Screen. Data for the rad14 strain (AID 159);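 further: 0% = growth of vehicle-treated control cultures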; details: S. cerevisiae rad14 strain growth inhibition, hits give high values
Procedure, shortened: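 Inhibition of growth is reported for a repair-deficient yeast mutant following compound treatment, calculated relative to cultures that received vehicle.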

[7] = NCI Yeast Anticancer Drug Screen. Data for the sgs1 mgt1 strain (AID 161);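 further: 0% = growth of cultures given vehicle only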; details: S. cerevisiae sgs1 mgt1 strain, hits give high values
Procedure, shortened: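 Read-out: growth inhibition vs vehicle controls. Cells: mutant yeast strain deficient in DNA damage repair.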

[8] = NCI Yeast Anticancer Drug Screen. Data for the CLN2oe strain (AID 163);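 further: 0% = growth of vehicle-only control cultures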; details: S. cerevisiae CLN2oe strain, hits give high values
Procedure, shortened: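 Strain altered in cell-cycle control, incubated with compound; growth compared to solvent-treated controls.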

[9] = NCI Yeast Anticancer Drug Screen. Data for the cln2 rad14 strain (AID 165);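 further: 0% = growth equal to vehicle treated cultures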; details: S. cerevisiae cln2 rad14 strain, hits give high values
Procedure, shortened: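 The screen exposed genetically defined yeast (cln2 rad14) to test compounds and scored growth inhibition relative to vehicle-treated controls.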

[10] = NCI Yeast Anticancer Drug Screen. Data for the bub3 strain (AID 167); details: S. cerevisiae bub3 mutant strain, hits give high values
Procedure, shortened: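 Mutant yeast screening strain plus compound; vehicle-treated cultures serve as the 0% inhibition reference.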

[11] = NCI Yeast Anticancer Drug Screen. Data for the wt2 strain (AID 169); details: S. cerevisiae wt2 strain growth inhibition, hits give high values
Procedure, shortened: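 Steps: yeast strain treated with compound; growth recorded; inhibition calculated relative to cultures given vehicle alone.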

[12] = NCI Yeast Anticancer Drug Screen. Data for the mlh1 strain (AID 171);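 further: 0% = growth of vehicle-treated control cultures of the same strain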; details: S. cerevisiae mlh1 strain growth inhibition, hits give high values
Procedure, shortened: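 Yeast screen: mutant strain plus compound, growth scored against vehicle control wells.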

[13] = NCI Yeast Anticancer Drug Screen. Data for the sgs1 strain (AID 173);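 further: 0% = growth of vehicle-only control cultures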; details: S. cerevisiae sgs1 mutant, hits give high values
Procedure, shortened: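 Inhibition of yeast growth served as the measure. The mutant strain was treated with each compound, and growth was normalised to cultures receiving vehicle alone.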

[14] = NCI Yeast Anticancer Drug Screen. Data for the mlh1 rad18 strain (AID 175); details: S. cerevisiae mlh1 rad18 strain growth inhibition, hits give high values
Procedure, shortened: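 Compound-treated yeast growth, normalised to vehicle controls. Strain bears defined DNA repair mutations.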

[15] = NCI Yeast Anticancer Drug Screen. Data for the rad18 strain (AID 177); details: S. cerevisiae rad18 mutant growth inhibition, hits give high values
Procedure, shortened: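 Inhibition values reflect reduced yeast growth compared with vehicle-treated controls, using a strain engineered with a DNA damage repair defect.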

[16] = at 5.0 µM (retest, dose inferred, filed as 0.5)
[17] = at 50.0 µM (retest, dose inferred, filed as 5.0)

Measured: growth inhibition

CCCCCCSc1nc(COC(=O)NC)c(COC(=O)NC)n1C
inactive: [1]; at 1.2 µM -1% | [1]; at 3.7 µM 0% | [1]; at 11.0 µM -2% | [1]; at 33.0 µM 25% | [2]; at 1.2 µM -1% | [2]; at 3.7 µM -2% | [2]; at 11.0 µM -2% | [2]; at 33.0 µM 6% | [3]; at 1.2 µM -3% | [3]; at 3.7 µM -6% | [3]; at 11.0 µM -6% | [3]; at 33.0 µM 5% | [4]; at 1.2 µM 0% | [4]; at 3.7 µM -48% | [4]; [16] 0% | [4]; at 11.0 µM 20% | [4]; at 33.0 µM 54% | [4]; at 50.0 µM 49.6% | [5]; at 1.2 µM -1% | [5]; at 3.7 µM 2% | [5]; [16] 0% | [5]; at 11.0 µM 0% | [5]; at 33.0 µM 9% | [5]; [17] 27% | [6]; at 1.2 µM -3% | [6]; at 3.7 µM -4% | [6]; at 11.0 µM -4% | [6]; at 33.0 µM 28% | [7]; [16] 0% | [7]; [17] 5% | [7]; at 50.0 µM 19.9% | [8]; at 1.2 µM -2% | [8]; at 3.7 µM -5% | [8]; at 11.0 µM -3% | [8]; at 33.0 µM 20% | [9]; [16] -2% | [9]; [17] 57% | [10]; at 1.2 µM -4% | [10]; at 3.7 µM 0% | [10]; [16] -2% | [10]; at 11.0 µM -4% | [10]; at 33.0 µM 16% | [10]; [17] 45% | [10]; at 50.0 µM 44.2% | [11]; at 1.2 µM -3% | [11]; at 3.7 µM -14% | [11]; at 11.0 µM -4% | [11]; at 33.0 µM 33% | [12]; at 1.2 µM -1% | [12]; at 3.7 µM 0% | [12]; at 11.0 µM -2% | [12]; at 33.0 µM 32% | [13]; at 1.2 µM -4% | [13]; at 3.7 µM -3% | [13]; at 11.0 µM -6% | [13]; at 33.0 µM 59% | [14]; [16] -2% | [15]; at 1.2 µM -1% | [15]; at 3.7 µM -1% | [15]; at 11.0 µM -1% | [15]; at 33.0 µM 33%
active: [1]; at 100.0 µM 98% | [2]; at 100.0 µM 98% | [3]; at 100.0 µM 87% | [4]; [17] 91% | [4]; at 100.0 µM 99% | [5]; at 50.0 µM 98.3% | [5]; at 100.0 µM 99% | [6]; at 100.0 µM 99% | [8]; at 100.0 µM 97% | [9]; at 50.0 µM 72.8% | [10]; at 100.0 µM 99% | [11]; at 100.0 µM 99% | [12]; at 100.0 µM 99% | [13]; at 100.0 µM 99% | [14]; [17] 74% | [14]; at 50.0 µM 98.3% | [15]; at 100.0 µM 98%
